Some test systems named below: ZAK; ZAP70; p38-delta.
Common to all, as to settings: n = 1
A further assay deals with T1, YES.
T1 construct: gene YES1

The test system of a further assay is T2, YSK1.
T2 construct: gene STK25

The next assay deals with T3, YSK4.
T3 construct: gene MAP3K19

Another assay relates to T4, p38-alpha.
T4 construct: gene MAPK14

The next assay deals with T5, p38-beta.
T5 construct: gene MAPK11

Another assay concerns T6, p38-gamma.
T6 construct: gene MAPK12

The mark [1] stands for this setting: concentration: 1 μM, replicates: in singlicate.

Molecules are shown by their SMILES. Read-outs that look alike come from different tables or passages of the source.
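Note: KINOMEscan kinase panel screen.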

As to `Cc1cccc(-c2nc(C)cc(Nc3ccncc3)n2)n1` [GSK257997], the “%Inh” value came out at 15% in the assay on YES (setting [1]); 8% with YSK1 (setting [1]); 0% in the assay on YSK4 (setting [1]); 0% with ZAK (setting [1]); 0% with ZAP70 (setting [1]); 9% in the assay with p38-alpha (setting [1]). The “%Inh” value with p38-beta (setting [1]) is given as 0%; in the assay with p38-delta (setting [1]) it was 51%; in the assay with p38-gamma (setting [1]) it was 6%.

For `Cc1ccccc1-n1cnc2c(N)ncnc21` [SKF-97510], the “%Inh” value in the assay with YES (setting [1]) is on record as 11%; in the assay with YSK1 (setting [1]), 9%; in the assay with YSK4 (setting [1]), 0%; in the assay with ZAK (setting [1]), 9%; in the assay on ZAP70 (setting [1]) it was 0%; in the assay on p38-alpha (setting [1]), 0%. The “%Inh” value in the assay with p38-beta (setting [1]) was 0%; with p38-delta (setting [1]) it was 0%; in the assay on p38-gamma (setting [1]), 15%.

With `COc1cc(Nc2nccc(N3CCC(NC(=O)Nc4cc(C)ccc4C)C3)n2)cc(OC)c1OC` (stereo not drawn) [GSK1379762], the “%Inh” value is 10% in the assay on YES (setting [1]); 0% in the assay with YSK1 (setting [1]); 27% in the assay on YSK4 (setting [1]); 3% in the assay on ZAK (setting [1]); 0% in the assay with ZAP70 (setting [1]); 0% in the assay on p38-alpha (setting [1]). Further, the entries for the “%Inh” value in the assay with p38-beta (setting [1]), in the assay on p38-delta (setting [1]) and in the assay with p38-gamma (setting [1]) were 0%, 32% and 24%, respectively.

Take `Cl.NC(=O)c1cccc(Nc2nccc(Nc3ccc(Oc4cccc(Cl)c4)c(Cl)c3)n2)c1` [GW659008]: the “%Inh” value worked out at 54% with YES (setting [1]); 0% in the assay with YSK1 (setting [1]); 0% in the assay on YSK4 (setting [1]); 53% in the assay with ZAK (setting [1]); 0% with ZAP70 (setting [1]); 8% with p38-alpha (setting [1]). The “%Inh” value came to 0% in the assay with p38-beta (setting [1]), 38% in the assay with p38-delta (setting [1]) and 0% in the assay on p38-gamma (setting [1]).

Consider `O=C(Nc1n[nH]c2nc(-c3nccs3)c(Br)cc12)C1CC1` [SB-742251], for which the “%Inh” value in the assay on YES (setting [1]) came out at 16%; with YSK1 (setting [1]) it was 9%; with YSK4 (setting [1]) it was 95.4%; in the assay on ZAK (setting [1]) it was 7%; with ZAP70 (setting [1]), 0%; in the assay with p38-alpha (setting [1]), 0%. The “%Inh” value stood at 0% with p38-beta (setting [1]), 20% in the assay on p38-delta (setting [1]) and 0% in the assay on p38-gamma (setting [1]).

As for `O=C(Nc1ccccc1)Nc1cccc(Oc2ccc3nccn3n2)c1`, the “%Inh” value with YES (setting [1]) was 0%; in the assay with YSK1 (setting [1]), 0%; in the assay on YSK4 (setting [1]), 87%; in the assay with ZAK (setting [1]), 35%; with ZAP70 (setting [1]), 0%; in the assay with p38-alpha (setting [1]), 0%. Moreover, the “%Inh” value with p38-beta (setting [1]) is listed as 0%; in the assay on p38-delta (setting [1]), 0%; with p38-gamma (setting [1]) it was 19%.

With `Cc1cc(-c2ccc3c(c2)CC[C@@H](N[C@@H](C)c2ccccc2)C3)cnc1N.Cl` [GW412617], the “%Inh” value amounted to 4% in the assay with YES (setting [1]); 0% with YSK1 (setting [1]); 100% in the assay on YSK4 (setting [1]); 1% with ZAK (setting [1]); 0% in the assay with ZAP70 (setting [1]); 0% in the assay on p38-alpha (setting [1]). Besides, the “%Inh” value in the assay with p38-beta (setting [1]) came to 0%; with p38-delta (setting [1]) it was 25%; with p38-gamma (setting [1]) it was 0%.

Take `COc1cc2ncn(-c3cc(OCC4CCCO4)c(C(N)=O)s3)c2cc1OC` (stereo not drawn) [GSK204607]: the “%Inh” value in the assay with YES (setting [1]) came out at 12%; in the assay with YSK1 (setting [1]), 22%; with YSK4 (setting [1]) it was 53%; with ZAK (setting [1]), 6%; with ZAP70 (setting [1]) it was 0%; in the assay with p38-alpha (setting [1]), 0%. The “%Inh” value in the assay with p38-beta (setting [1]) amounted to 0%; in the assay with p38-delta (setting [1]) it was 37%; with p38-gamma (setting [1]) it was 0%.

Consider `O=S(=O)(c1ccc(-c2ccnc3[nH]ccc23)cc1)N1CCCC1` [GSK846226], for which the “%Inh” value is on record as 8% in the assay with YES (setting [1]); 21% with YSK1 (setting [1]); 63% with YSK4 (setting [1]); 0% in the assay with ZAK (setting [1]); 0% in the assay with ZAP70 (setting [1]); 6% with p38-alpha (setting [1]). Further, the “%Inh” value worked out at 0% in the assay on p38-beta (setting [1]), 11% in the assay on p38-delta (setting [1]) and 6% with p38-gamma (setting [1]).

As to `Cn1ccc2ncnc(Oc3cccc(C(=O)Nc4ccccc4)c3)c21`, the “%Inh” value with YES (setting [1]) turned out to be 1%; in the assay with YSK1 (setting [1]), 0%; in the assay on YSK4 (setting [1]), 1%; in the assay on ZAK (setting [1]), 0%; in the assay with ZAP70 (setting [1]) it was 0%; in the assay with p38-alpha (setting [1]), 0%. The “%Inh” value in the assay on p38-beta (setting [1]) worked out at 6%; with p38-delta (setting [1]) it was 3%; in the assay with p38-gamma (setting [1]), 0%.

`COC(=O)c1c(-c2ccccc2)c2cc(OC)ccc2c(=O)n1Cc1ccccc1`: the “%Inh” value with YES (setting [1]) turned out to be 0%; in the assay with YSK1 (setting [1]), 1%; in the assay on YSK4 (setting [1]), 0%; in the assay on ZAK (setting [1]) it was 20%; in the assay on ZAP70 (setting [1]), 0%; in the assay on p38-alpha (setting [1]), 36%. The results for the “%Inh” value in the assay on p38-beta (setting [1]), in the assay with p38-delta (setting [1]) and in the assay with p38-gamma (setting [1]) were 7%, 42% and 0%, respectively.

For `COc1ccccc1CNC(=O)c1cc(C(=O)c2ccccc2C)c[nH]1` [GSK364507], the “%Inh” value is listed as 16% in the assay with YES (setting [1]); 0% with YSK1 (setting [1]); 28% with YSK4 (setting [1]); 24% in the assay on ZAK (setting [1]); 13% in the assay with ZAP70 (setting [1]); 93.3% in the assay with p38-alpha (1 µM). The “%Inh” value is 0% with p38-beta (setting [1]), 39% with p38-delta (setting [1]) and 0% in the assay with p38-gamma (setting [1]).

With `Cc1ccc(NC(=O)Nc2cccc(C(F)(F)F)c2)cc1` [GSK955403], the “%Inh” value came to 10% with YES (1 µM); 0% with YSK1 (1 µM); 0% in the assay on YSK4 (1 µM); 39% in the assay on ZAK (1 µM); 0% in the assay on ZAP70 (1 µM); 10% in the assay on p38-alpha (1 µM). Also, the results for the “%Inh” value in the assay on p38-beta (1 µM), in the assay on p38-delta (1 µM) and with p38-gamma (1 µM) were 57%, 0% and 46%, respectively.

On to `O=C1NC(=O)C(N2CCc3ccccc32)=C1c1ccccc1Cl` [SB-373598], for which the “%Inh” value was determined as 10% with YES (setting [1]); 0% with YSK1 (setting [1]); 0% with YSK4 (setting [1]); 17% in the assay on ZAK (setting [1]); 0% with ZAP70 (setting [1]); 0% in the assay with p38-alpha (setting [1]). The “%Inh” value worked out at 35% with p38-beta (setting [1]), 6% in the assay with p38-delta (setting [1]) and 18% in the assay on p38-gamma (setting [1]).

As to `CC(=O)Nc1nc2cnc(Nc3cc(NC(=O)c4cccc(CCC#N)c4)ccc3C)nc2s1`, the “%Inh” value was found to be 3% with YES (setting [1]); 0% in the assay with YSK1 (setting [1]); 19% in the assay with YSK4 (setting [1]); 0% in the assay on ZAK (setting [1]); 0% with ZAP70 (setting [1]); 77% in the assay with p38-alpha (setting [1]). Also, the entries for the “%Inh” value in the assay with p38-beta (setting [1]), in the assay with p38-delta (setting [1]) and in the assay on p38-gamma (setting [1]) were 17%, 16% and 32%, respectively.

On to `COc1ccc(CNC(=O)NC2CCN(c3ccnc(Nc4cc(OC)c(OC)c(OC)c4)n3)C2)cc1` (stereo not drawn) [GSK1379748], for which the “%Inh” value in the assay on YES (setting [1]) is 0%; with YSK1 (setting [1]), 9%; with YSK4 (setting [1]), 13%; with ZAK (setting [1]) it was 5%; with ZAP70 (setting [1]) it was 3%; in the assay on p38-alpha (setting [1]), 12%. In addition, the “%Inh” value in the assay on p38-beta (setting [1]) is 0%; in the assay on p38-delta (setting [1]), 26%; in the assay with p38-gamma (setting [1]), 0%.

With `Fc1cccc(COc2nnc(-c3ccc4c(c3)CCO4)o2)c1`, the “%Inh” value with YES (setting [1]) was determined as 0%; in the assay on YSK1 (setting [1]), 0%; in the assay on YSK4 (setting [1]) it was 31%; in the assay on ZAK (setting [1]), 0%; in the assay with ZAP70 (setting [1]) it was 0%; with p38-alpha (setting [1]) it was 15%. Also, the “%Inh” value in the assay with p38-beta (setting [1]) stood at 0%; in the assay on p38-delta (setting [1]) it was 4%; with p38-gamma (setting [1]), 0%.

As to `Cc1csc(-c2nc(Nc3ccncc3)c3ccccc3n2)n1` [GW869640], the “%Inh” value in the assay on YES (setting [1]) is given as 0%; in the assay with YSK1 (setting [1]), 0%; in the assay with YSK4 (setting [1]), 38%; in the assay on ZAK (setting [1]), 17%; in the assay on ZAP70 (setting [1]), 18%; in the assay with p38-alpha (setting [1]), 14%. Further, the “%Inh” value in the assay on p38-beta (setting [1]) stood at 12%; in the assay with p38-delta (setting [1]), 0%; in the assay with p38-gamma (setting [1]), 39%.

Values taken from paper PMC5540273 (PLoS ONE, 2017).
